Laboratory results published in PubChem BioAssay (NCI).
This is part of a sample that, as a whole, favours compounds with a hit. Of some 83,000 tested, about 20% had one in any assay.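 Method: cells in 96-well plates; compound added at one concentration; 48 h incubation; percent growth measured; values under 10 scored active.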 Calls of active or inactive are those of the source.

Experiments:
Test in all cases: NCI-60 one-dose screen, 48 h (100 = growth as untreated, 0 = no growth, -100 = all killed)
Conditions in all cases: 10 µM unless noted
[1] = system: NCI-H23 lung
[2] = system: NCI-H226 lung
[3] = system: NCI-H322M lung
[4] = system: HOP-62 NSCLC
[5] = system: NCI-H460 lung
[6] = system: HOP-92 NSCLC
[7] = system: NCI-H522 lung
[8] = system: A549/ATCC NSCLC
[9] = system: 786-0 renal
[10] = system: COLO 205 colon
[11] = system: DU-145 prostate
[12] = system: K-562 leukemia
[13] = system: MALME-3M melanoma
[14] = system: MDA-MB-231 breast
[15] = system: RXF 393 renal
[16] = system: SF-268 CNS
[17] = system: SF-295 CNS
[18] = system: SF-539 CNS
[19] = system: UACC-257 melanoma
[20] = system: M14 melanoma

Measured: growth

C=C1C(=O)O[C@H]2[C@H]1CC/C(COC(=O)NCCCCCCCCNC(=O)OC/C1=C/CC[C@@]3(C)O[C@H]3[C@H]3OC(=O)C(=C)[C@@H]3CC1)=C\CC[C@@]1(C)O[C@@H]21
active: [1] -53.6% | [2] -84.2% | [3] -26.4% | [4] -38.2% | [5] -51.1% | [6] -83.2% | [7] -68.7% | [8] 2.89% | [9] -89.9% | [10] -64.9% | [11] -92.1% | [12] -28.5% | [13] -64.4% | [14] -79.1% | [15] -83.6% | [16] -66.8% | [17] -21.7% | [18] -88.5% | [19] -55.1% | [20] -67.8%

CCN(CC)c1ccc(/C=C\c2cc(C)c3cc(C)ccc3n2)cc1
active: [6] -10.9% | [9] 2.99%
inactive: [1] 30.3% | [2] 59.5% | [3] 83% | [4] 45.6% | [5] 16.8% | [7] 28.6% | [8] 31.9% | [10] 50% | [11] 61.5% | [12] 13.1% | [13] 32.9% | [14] 54.2% | [15] 16.1% | [16] 40.2% | [17] 24.4% | [18] 20.1% | [19] 24.4% | [20] 15.9%

O=C(CCCCCCCCC(=O)N/N=C\c1cc(Cl)ccc1O)N/N=C\c1cc(Cl)ccc1O
active: [5] 7.22%
inactive: [1] 47.9% | [2] 15.4% | [3] 41.1% | [4] 30.7% | [6] 47.6% | [7] 34.3% | [8] 38.2% | [9] 16.3% | [10] 36.9% | [11] 30.5% | [12] 23.7% | [13] 37.6% | [14] 37% | [15] 46.7% | [16] 28.3% | [17] 21.9% | [18] 15.6% | [19] 23.6% | [20] 17.7%

COc1ccc(C2=CN3CC=CCC3CC2=O)cc1 (stereo not given)
inactive: [1] 106% | [2] 99.9% | [3] 113% | [4] 87.8% | [5] 108% | [6] 92.1% | [7] 66.9% | [8] 75% | [9] 101% | [10] 113% | [11] 100% | [12] 105% | [13] 116% | [14] 98.3% | [15] 100% | [16] 101% | [17] 104% | [18] 104% | [19] 71.6% | [20] 99.5%

O=C1NC(=C(Cl)Cl)/C(=N/S(=O)(=O)N2CCCCC2)N1
active: [6] -81.8% | [7] -82.3% | [9] 2.47% | [10] -84.5% | [12] -51.6% | [13] -73.6% | [14] -6.69% | [15] -39.8%
inactive: [1] 53.9% | [2] 89.5% | [3] 92.5% | [4] 62.1% | [5] 94.2% | [8] 93.4% | [11] 101% | [16] 28.3% | [17] 110% | [18] 11.8% | [19] 39.3% | [20] 37.9%

c1ccc(CCc2ccccc2-c2cc(-c3ccccc3)on2)cc1
inactive: [1] 75.1% | [2] 96.5% | [3] 87% | [4] 96.5% | [5] 82.4% | [6] 103% | [7] 80.1% | [8] 97.7% | [9] 94.5% | [10] 100% | [11] 92% | [12] 71.2% | [13] 102% | [14] 84.3% | [15] 94.2% | [16] 97.1% | [17] 96.3% | [18] 93.8% | [19] 99.9% | [20] 87.8%

Cc1ccc2[nH]c(-c3ccc(S(C)(=O)=O)cc3)c(/C=N/N=C(N)N)c2c1
inactive: [1] 76.4% | [2] 76.6% | [3] 79% | [4] 58.3% | [5] 37.9% | [6] 59.9% | [8] 46.2% | [9] 44.9% | [10] 49% | [11] 48% | [12] 26.3% | [13] 52.4% | [14] 67.6% | [15] 66.8% | [16] 62.1% | [17] 43.2% | [18] 59.5% | [19] 43.1% | [20] 32.5%
active: [7] -7.31%

COC(=O)c1c2c(n3ccc(C)cc13)C(=O)c1ccccc1C2=O
inactive: [1] 50.9% | [2] 62.1% | [3] 22.1% | [4] 78.4% | [6] 76.7% | [7] 47.5% | [9] 80.3% | [10] 42.5% | [11] 75.2% | [12] 60.8% | [13] 62.2% | [14] 77.9% | [15] 75.9% | [16] 74.9% | [17] 67.6% | [18] 94.8% | [19] 72.4% | [20] 63.5%
active: [5] 4.07% | [8] -41.6%

COC(=O)c1c2c(c(C)[n+]([O-])c1C)C(=O)C=CC2=O
inactive: [6] 45.8% | [8] 15.8% | [12] 10.5% | [17] 19%
active: [1] -68.3% | [2] -91.9% | [3] 2.39% | [4] -65.4% | [5] 2.35% | [7] -70.1% | [9] -29.9% | [10] -78.5% | [11] -78.6% | [13] -87.8% | [14] 0.888% | [15] -76.2% | [16] -0.514% | [18] -98.2% | [19] -80.8% | [20] -82.8%

Clc1nccc2c(-c3csc(-c4c[nH]c5ccccc45)n3)c[nH]c12
active: [19] -29.2% | [20] -26.6%
inactive: [1] 68.8% | [2] 39.5% | [3] 80.8% | [4] 101% | [5] 11.9% | [6] 24.3% | [7] 18.5% | [8] 29.1% | [9] 27.7% | [10] 33.3% | [11] 31.6% | [12] 10.3% | [13] 79.8% | [14] 24.8% | [15] 12.4% | [16] 73.4% | [17] 26.7% | [18] 41.9%

Fc1ccc(COc2ccc(Nc3ncnc4sc5c(c34)CCCC5)cc2)cc1
inactive: [1] 99.4% | [2] 102% | [3] 86.9% | [4] 97.2% | [5] 97.3% | [6] 88.9% | [7] 73% | [8] 88.4% | [9] 94.6% | [10] 103% | [11] 96.8% | [12] 103% | [13] 109% | [14] 94.9% | [15] 109% | [16] 89.8% | [17] 89.8% | [18] 103% | [19] 106% | [20] 104%

O=C(c1ccc(Cl)cc1Cl)N1c2ccccc2Sc2ccccc21
inactive: [1] 73.5% | [2] 68% | [3] 85.2% | [4] 64.7% | [5] 18.3% | [6] 71.5% | [7] 63.7% | [8] 54.2% | [9] 67% | [10] 45% | [11] 65.2% | [13] 63.8% | [14] 68.8% | [15] 70% | [16] 50% | [17] 53.1% | [18] 41.8% | [19] 64.3% | [20] 59.8%
active: [12] -42.2%

CCOC(=O)c1c(-c2ccccc2)n2c(=O)cc(C)c3c(O)c(O)cc1c32
inactive: [1] 66.2% | [2] 84.6% | [3] 50.3% | [4] 39.4% | [5] 20.3% | [6] 47% | [7] 66.2% | [8] 43.1% | [9] 62.7% | [10] 86.9% | [11] 76.9% | [12] 53.4% | [13] 64.7% | [14] 76.3% | [15] 76.3% | [16] 52.2% | [17] 59.9% | [18] 75.7% | [19] 69.7% | [20] 66.2%

N#Cc1c(-c2ccccc2)cc(-c2ccccc2)n(CCCC(=O)NO)c1=O
active: [5] 8.19% | [12] 7.36% | [15] -1.83%
inactive: [1] 31.2% | [2] 13% | [3] 35.3% | [4] 22.2% | [6] 30.4% | [7] 21.8% | [8] 22.8% | [9] 17.7% | [10] 18.3% | [11] 26.1% | [13] 11.1% | [14] 35.1% | [16] 37.3% | [17] 13.8% | [18] 20.6% | [19] 37.6% | [20] 18.6%

N#Cc1nc(-c2ccc(F)cc2)oc1S(=O)(=O)N1CCN(c2ccc(F)cc2)CC1
inactive: [1] 72.8% | [2] 91.7% | [3] 100% | [4] 109% | [5] 102% | [6] 123% | [7] 43.5% | [8] 104% | [9] 100% | [10] 86.7% | [11] 102% | [12] 17.6% | [13] 104% | [14] 92% | [15] 95.3% | [16] 106% | [17] 106% | [18] 101% | [19] 97.9% | [20] 88.2%
